Data reported in PubChem BioAssay AID429 (Emory University Molecular Libraries Screening Center, 2006).
Screen size: about 64,000 compounds; about 220 (0.34%) were called active.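 How the source made its calls: active means inhibition above 50%; inactive means the rest.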 Only a selection was taken, and actives are over-represented in it overall.

molecular target: Heat shock protein HSP 90-alpha (Homo sapiens) (UniProt P07900); experiment: tumor Hsp90 inhibitors, primary screen, cell lysate, fluorescence polarization, NCI-N417 lysate (AID 429); conditions: NCI-N417 lysate Hsp90, Cy3B-geldanamycin FP displacement; at 30 µM; hits give high values;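 further: 0% = tracer plus lysate wells and 100% = tracer alone without lysate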

| Structure (SMILES) | inhibition |
| --- | --- |
| CCCc1nc2ccccc2c(=O)n1/N=C/c1ccc(O)c(O)c1 | 70.7% (active) |
| CCOC(=O)N1CCN(C(=O)c2nn(-c3ccc(C)cc3)c(=O)c3c2c2ccccc2n3C)CC1 | -3.87% (inactive) |
| Cc1cc(C)c2nc(N3CCCC3)c(C#N)cc2c1 | 4.01% (inactive) |
| O=c1cc(-c2ccccc2)[nH]c2nc(Cl)ccc12 | -1.33% (inactive) |
| COc1cc(C(=O)Nc2oc(-c3ccccc3)c(-c3ccccc3)c2C#N)cc(OC)c1OC | 1.74% (inactive) |
| COc1cccc(NC(=O)c2ccccc2SC)c1 | -1.59% (inactive) |
| CCC(Sc1nncn1C)C(=O)Nc1nnc(-c2ccc(Cl)cc2)s1 (stereo not drawn) | -2.78% (inactive) |
| COc1ccc(Cl)cc1S(=O)(=O)Nc1cccc(C(=O)O)c1 | -0.7% (inactive) |
| O=C(NCCc1ccc(Cl)cc1)C1CC(=O)N(C2CCCCC2)C1 (stereo not drawn) | -0.35% (inactive) |
| CC(=O)N1CCC(C(=O)Nc2nc(-c3ccccc3)ns2)CC1 | -2.79% (inactive) |
| OC[C@H]1O[C@@H](n2cnc3c(N[C@H]4CC5CCC4C5)ncnc32)[C@H](O)[C@@H]1O (stereo partly drawn) | -1% (inactive) |
| O=C(OCC(=O)c1cccs1)C1=COCCO1 | -6.24% (inactive) |
| Cc1ccc(C(=O)Nc2nnc(-c3cccs3)s2)cc1C | -0.3% (inactive) |
| CCOc1ccccc1N(CC(=O)NC1CCCCC1)C(=O)CCCC(=O)Nc1ccccn1 | -0.59% (inactive) |
| N#CC1=C(N)Oc2n[nH]c(CSc3ccccc3)c2C12C(=O)Nc1ccccc12 (stereo not drawn) | -11.3% (inactive) |
| O=C(NC1CCCCC1)N1CCc2[nH]c3ccccc3c2C1 | -4.69% (inactive) |
| O=c1cc(CSc2ccc(Cl)cc2)nc(N2CCOCC2)[nH]1 | -2.37% (inactive) |
| CSCCC(NS(=O)(=O)/C=C/c1ccccc1)C(=O)N1CCC(C)CC1 (stereo not drawn) | 0.46% (inactive) |
| COc1cc(OC)cc(-c2nc3nc(C)c(CCC(=O)NCc4ccco4)c(C)n3n2)c1 | 1.84% (inactive) |
| Oc1ccc(Cn2cc[nH]c2=S)cc1 | -2.1% (inactive) |
| NC(=O)Cn1c(=O)oc2ccccc21 | 2.54% (inactive) |
| COC(=O)[C@@H](NC(=O)NCc1cccc(OC)c1)C(C)C | -1.26% (inactive) |
| CC(=O)Oc1cc2c(C(=O)NCCN3CCOCC3)c(C)oc2c2ccccc12 | 91% (active) |
| COc1ccccc1OCCOc1ccc(/C=N/n2cnnc2)cc1 | -1.96% (inactive) |
| O=C(c1ccco1)N1CCN(C(=O)C2CC(c3ccc(Cl)c(Cl)c3)=NO2)CC1 (stereo not drawn) | -2.91% (inactive) |
| O=C(Nc1ccccc1-c1nnn(CC(=O)N2CCN(c3ccccc3)CC2)n1)c1cccs1 | 0.39% (inactive) |
| COc1ccc(-c2nc(CS(=O)CC(=O)NCc3cccnc3)c(C)o2)cc1OC (stereo not drawn) | -3.8% (inactive) |
| O=C(O)CCC(=O)N(Cc1ccco1)c1nc(-c2ccccc2)cs1 | -1.19% (inactive) |
